# CYP2C9 activ: human CYP2C9 activators, primary screen, biochemical, luminescence; Cytochrome P450 2C9 (Homo sapiens), P11712; recombinant CYP2C9, luciferin-H conversion; hits give high values; factor 1 = untreated enzyme, 0 = blocked; activation factor at 5 µM; 96,000 compounds, 1.4% hits;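 active = activation factor of 2 or more for CYP2C9 at a 5 µM dose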;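 also: 0 = sulfaphenazole-blocked wells and 1 = vehicle-only wells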
# Target sequence (P11712 whole entry, looked up): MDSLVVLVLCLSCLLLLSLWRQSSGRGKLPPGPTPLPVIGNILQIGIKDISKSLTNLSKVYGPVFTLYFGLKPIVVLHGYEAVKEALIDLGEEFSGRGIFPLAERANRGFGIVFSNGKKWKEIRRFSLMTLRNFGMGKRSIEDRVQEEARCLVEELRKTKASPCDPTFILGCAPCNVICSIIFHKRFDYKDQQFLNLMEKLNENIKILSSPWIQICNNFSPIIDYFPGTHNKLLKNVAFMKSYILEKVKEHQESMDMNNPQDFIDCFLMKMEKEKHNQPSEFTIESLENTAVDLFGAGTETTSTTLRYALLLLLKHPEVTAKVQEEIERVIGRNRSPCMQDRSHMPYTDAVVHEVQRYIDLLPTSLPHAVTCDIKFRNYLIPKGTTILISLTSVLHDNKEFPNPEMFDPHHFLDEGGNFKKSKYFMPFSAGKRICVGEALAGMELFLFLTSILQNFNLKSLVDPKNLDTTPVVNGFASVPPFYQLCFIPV
# CYP2C9 inh: blockers of cytochrome P450 2C9 activity – biochemical, luminescence, ADME assay, primary screen. P11712. CYP2C9 Supersomes, luciferin-H conversion. inhibition, % at 5 µM. 96,000 compounds, 20% hits;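 active = blocking of liver enzyme CYP2C9 beyond about 50% at 5 µM, limit read from the data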
# CYP2C19 activ: human CYP2C19 activators, primary screen, biochemical, luminescence | 96,000 tested, under 10 active | activation factor at 5 µM | recombinant CYP2C19, luciferin-H EGE luminescence; hits give high values; 0 = fully inhibited enzyme, 1 = untreated enzyme;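 active = activation factor of at least 2 at 5 µM in the primary screen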;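 also: 0 = wells with 2.5 mM tranylcypromine and 1 = vehicle-only wells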
# PostGolgi ctrl: growth inhibition of yeast control strain, primary screen, counter-screen for post-Golgi transport modulator project | 98,000 compounds, 5% hits | efflux-deficient yeast background strain, growth absorbance A615, 16 h | inhibition, % at 10 µM
# CYP2C19 inhib: blockers of cytochrome P450 2C19 activity – biochemical, luminescence, ADME assay, primary screen | P33261 | CYP2C19 Supersomes, luciferin-H EGE luminescence, 30 min | inhibition, % at 5 µM | 96,000 compounds, 21% hits;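 active = CYP2C19 inhibition above a set limit at 5 µM in the primary screen, cut at about 50% in these data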;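 also: plate controls were negative control wells for no effect and 2.5 mM tranylcypromine positive control for full effect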
# PostGolgi yeast: phenotypic screen on post-Golgi transport, primary screen; post-Golgi transport phenotypic cell assay; 98,000 compounds, 0.9% hits; inhibition, % at 10 µM;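 also: yeast cells grown in 1536-well plates; yeast grown about 18 h at 30C before absorbance read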
# The depositor's hits bear a star. Hits are enriched below; roughly 32% of the tested compounds scored in any of these assays. Rule as the data show it, unless noted: active = inhibition above about 30%; inactive = the rest.
SMILES,CYP2C9 activ,CYP2C9 inh,CYP2C19 activ,PostGolgi ctrl,CYP2C19 inhib,PostGolgi yeast
Cc1ccc(S(=O)(=O)N2CCCCC2C(=O)N2CCN(c3ccccc3F)CC2)cc1 (stereo not given),2.2*,-121.0,0.6,-2.7,35.4,7.3
O=C(N1CCN=C1SCc1cccnc1)C12CC3CC(CC(C3)C1)C2,0.9,8.7,0.2,5.0,82.7*,-3.7
Cc1ccc(-c2c3c(=O)n(C)c(=O)n(C)c3cn2N2CCOCC2)cc1,0.7,33.0,1,50.6*,1.9,-2.1
CC(=O)Nc1ccc(S(=O)(=O)N2CCSC2c2ccc(Cl)cc2)cc1 (stereo not given),1.2,-18.6,0.9,16.4,8.4,9.6
Cc1cc(NC(=O)CSc2nnc(-c3ccncc3)n2N)ccc1Br,0.1,87.3*,0.5,-2.3,47.8,13.7
COc1cc(C(C[N+](=O)[O-])c2c(C)[nH]c3ccccc23)cc(OC)c1OC (stereo not given),0.3,72.2*,0,4.6,97.8*,17.5
O=C1CCCN1c1ccc(S(=O)(=O)Nc2ccc3c(c2)OCCO3)cc1,0.6,40.5,0.6,0.1,44.0,-3.4
O=C(NCCc1ccc(Cl)cc1)c1ncn[nH]1,0.8,15.3,0.7,0.8,28.0,3.3
COc1ccccc1S(=O)(=O)Cc1ccc(C(=O)N2CCN(c3ccccn3)CC2)o1,0.5,51.4*,0.5,-6.1,53.3*,-2.7
Cc1ccc(-n2c(N)c(C(=O)N3CCN(C)CC3)sc2=S)cc1,1,3.0,1,8.1,-4.7,-4.2
CCOC(=O)c1cnc(Nc2nc3ccccc3o2)nc1C,0.4,58.1*,0.1,-3.0,88.1*,0.3
COc1ccc(Nc2ncc(C(=O)O)c3ccccc23)cc1,1.2,-24.2,1.1,6.2,-10.2,1.7
Cc1ccc(C(=O)c2coc3c2C(=O)C(=O)c2ccccc2-3)cc1,0.3,72.2*,0.5,70.5*,46.4,80.6*
CC(C)CNCC(=O)N1c2ccccc2Sc2ccccc21,0.9,5.4,1,4.3,-0.9,-4.7
CCCCn1c(SCc2nnc(-c3ccccc3)o2)nc2c1c(=O)n(C)c(=O)n2C,0.2,77.0*,0.4,13.7,64.0*,0.0
CCc1cccc(CC)c1N(COC)C(=O)Cn1c(C(C)O)nc2ccccc21 (stereo not given),0.9,5.7,0.9,-10.3,6.3,2.9
COCCNC(=O)Cn1cnc2ccc(S(=O)(=O)N3CCC(C)CC3)cc2c1=O,0.9,10.3,0.9,7.8,6.9,1.1
COc1ccc2c(=O)c(C(=O)NCCc3ccc(OC)c(OC)c3)c[nH]c2c1,0.5,53.5*,0.6,-2.2,44.3,9.8
CC(C)c1[nH]nc2c1C(c1cccc(OC(=O)N3CCOCC3)c1)C(C#N)=C(N)O2 (stereo not given),1,3.0,1.1,0.7,-5.6,-6.8
CC(=O)Nn1cc2c(c1-c1ccccc1)c(=O)n(C)c(=O)n2C,1.1,-11.0,1,17.2,-4.9,3.1
COCCn1c(=O)[nH]c2cc(C(=O)NCCc3ccc(OC)c(OC)c3)ccc2c1=O,0.9,13.8,0.9,34.0*,11.2,-2.2
COc1ccc(C)cc1S(=O)(=O)N(CC(=O)O)c1ccc(C)cc1,0.6,36.5,0.9,-0.1,14.7,11.0
CNC(=O)c1nnn(Cc2ccccc2)c1NC(=O)C(F)(F)F,0.8,21.7,1,17.0,1.6,0.3
CC(C)CN1C(=S)SC(C)(C)C1n1oc(=O)n(-c2ccc(Cl)cc2)c1=O (stereo not given),0.1,88.0*,0.3,12.9,66.2*,17.5
O=C(/C=N/O)NCc1ccncc1,0.9,11.3,1,-12.1,-3.1,7.8
SMILES,CYP2C9 activ,CYP2C9 inh,CYP2C19 activ,PostGolgi ctrl,CYP2C19 inhib,PostGolgi yeast
O=C(NC1CCCC1)C(c1ccccc1F)N(C(=O)c1ccco1)C1CCCC1 (stereo not given),0.5,50.8*,0.7,1.6,25.2,-6.1
COc1ccc(Cc2nnc(NC(=O)c3ccco3)s2)cc1,0.3,65.0*,0.6,14.8,36.7,-5.9
CSc1nnc(-c2sccc2OCc2ccc(C)cc2)n1C,0.9,13.1,0.8,20.9,17.3,0.5
C=CCn1c(SCC(=O)Nc2ccc3c(c2)CCC3)nnc1-c1cccs1,0.5,46.7,0.8,10.8,22.9,-4.6
O=C(NCCC1=CCCCC1)C1CC(=O)N(C2CCCCCC2)C1 (stereo not given),0.4,57.4*,0.5,21.0,51.8*,2.4
COc1ccc(Cn2c(CCC(=O)Nc3ccc(C)cc3)nc3cccnc32)cc1,0.6,37.6,0.4,8.0,60.9*,9.5
O=C(CCOc1ccccc1)NCC(c1ccco1)N1CCCCC1 (stereo not given),1,1.9,0.3,-0.3,65.8*,-1.8
Cc1cc(N2CCCc3ccccc32)n2ncnc2n1,1.1,-9.6,1,13.7,-4.6,1.0
O=C(O)C1CC(O)CN1C(=O)c1ccco1 (stereo not given),1.2,-19.5,1,8.3,-2.2,4.0
CCOC(=O)c1sc(NC(=O)CSc2nnc(-c3ccco3)n2CC)c(C(=O)OCC)c1C,0,96.3*,0.9,23.7,8.9,0.0
Cc1ccc(OCC(=O)Sc2ccc(C)cc2)cc1,0.5,45.8,0.5,-0.5,52.2*,-1.4
Fc1ccc(-c2cc(C(F)(F)F)nc(NCC3CCCO3)n2)cc1 (stereo not given),0.7,26.5,0.7,4.7,26.6,-3.7
CC(=O)c1cccc(S(=O)(=O)N(Cc2cc3cc4c(cc3[nH]c2=O)OCCO4)CC2CCCO2)c1 (stereo not given),0.7,29.7,0.7,5.6,26.6,3.7
Cc1ccc(-n2c(C)cc(C(=O)CSc3nnnn3C)c2C)cc1,0.4,60.8*,0.5,11.4,52.7*,-8.5
CCOC(=O)CN1CC23C=CC(O2)C(C(=O)Nc2ccc(C(C)=O)cc2)C3C1=O (stereo not given),0.9,5.0,1.1,14.3,-10.5,-1.6
CC(=C\C(=O)O)/C(=C/c1ccccc1)C(=O)O,1.3,-27.6,1,2.2,3.9,-0.2
CCOC(=O)N1CCC(NC(=O)c2cc(S(=O)(=O)N(CC)CC)ccc2F)CC1,0.6,42.9,0.8,4.3,15.0,17.7
O=C(COc1ccccc1Cl)N1CCN(c2ccc(F)cc2)CC1,1.3,-28.7,0.2,15.5,82.0*,8.8
COc1cccc(N2CCN(C(=O)c3ccc4nc(N5CCCCC5)sc4c3)CC2)c1,0.7,30.2,0.7,21.9,28.3,15.9
Cc1ccccc1NC(=O)Cc1nc(CSc2nnc(-c3ccc4c(c3)OCO4)o2)cs1,1.1,-8.4,0.4,22.0,62.7*,4.1

# Source: PubChem BioAssay
